Measured values from PubChem BioAssay (NCI).
This is part of a sample that, as a whole, favours compounds with a hit. Of some 83,000 tested, about 20% had one in any assay.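 Assay: single dose, 48 h. Readout: percent growth (0 = no net growth; negative = cell death). Active: <10.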 The source made the active and inactive calls.

Key:
Experiment in all cases: NCI-60 one-dose screen, 48 h (100 = growth as untreated, 0 = no growth, -100 = all killed)
Details in all cases: 10 µM unless noted
NCI-H23 lung = test system: NCI-H23 lung
NCI-H226 lung = test system: NCI-H226 lung
NCI-H322M lung = test system: NCI-H322M lung
HOP-62 NSCLC = test system: HOP-62 NSCLC
NCI-H460 lung = test system: NCI-H460 lung
HOP-92 NSCLC = test system: HOP-92 NSCLC
NCI-H522 lung = test system: NCI-H522 lung
A549/ATCC NSCLC = test system: A549/ATCC NSCLC
786-0 renal = test system: 786-0 renal
COLO 205 colon = test system: COLO 205 colon
DU-145 prostate = test system: DU-145 prostate
K-562 leukemia = test system: K-562 leukemia
MALME-3M melanoma = test system: MALME-3M melanoma
MDA-MB-231 breast = test system: MDA-MB-231 breast
SF-268 CNS = test system: SF-268 CNS
SF-539 CNS = test system: SF-539 CNS
UACC-257 melanoma = test system: UACC-257 melanoma
M14 melanoma = test system: M14 melanoma
SF-295 CNS = test system: SF-295 CNS

Measured: growth

CCCCCCCCCCCCN1CCCC(C)C1 (stereo unspecified)
inactive: NCI-H23 lung 80.3% | NCI-H226 lung 85.3% | NCI-H322M lung 87.2% | HOP-62 NSCLC 89.1% | NCI-H460 lung 106% | HOP-92 NSCLC 73% | NCI-H522 lung 69.3% | A549/ATCC NSCLC 91.4% | 786-0 renal 85.9% | COLO 205 colon 82.2% | DU-145 prostate 95.2% | K-562 leukemia 19.2% | MALME-3M melanoma 107% | MDA-MB-231 breast 55.8% | SF-268 CNS 89.7% | SF-539 CNS 86.4% | UACC-257 melanoma 88.3% | M14 melanoma 82.7%

CCOC(=O)c1nc(Nc2cc(C)[nH]n2)c2ccccc2n1
inactive: NCI-H23 lung 95.1% | NCI-H226 lung 81% | NCI-H322M lung 90.7% | HOP-62 NSCLC 103% | NCI-H460 lung 79.7% | HOP-92 NSCLC 86.3% | NCI-H522 lung 92.2% | A549/ATCC NSCLC 96.5% | 786-0 renal 82.6% | COLO 205 colon 104% | DU-145 prostate 109% | K-562 leukemia 99.9% | MALME-3M melanoma 116% | MDA-MB-231 breast 108% | SF-268 CNS 101% | SF-295 CNS 107% | SF-539 CNS 95.5% | UACC-257 melanoma 106% | M14 melanoma 80.9%

CCOC(=O)CC(C)=N
inactive: NCI-H23 lung 118% | NCI-H226 lung 106% | NCI-H322M lung 121% | HOP-62 NSCLC 107% | NCI-H460 lung 109% | HOP-92 NSCLC 99.4% | NCI-H522 lung 92% | A549/ATCC NSCLC 101% | 786-0 renal 103% | COLO 205 colon 108% | DU-145 prostate 121% | K-562 leukemia 110% | MALME-3M melanoma 99.9% | MDA-MB-231 breast 103% | SF-268 CNS 130% | SF-295 CNS 111% | SF-539 CNS 97.6% | UACC-257 melanoma 102% | M14 melanoma 102%

C#Cc1nc(Nc2cc(C)[nH]n2)c2ccccc2n1
active: NCI-H23 lung -19.4% | NCI-H226 lung -63.3% | NCI-H322M lung -18.2% | HOP-62 NSCLC -61.2% | NCI-H460 lung -36.7% | HOP-92 NSCLC -46.3% | NCI-H522 lung -72.7% | A549/ATCC NSCLC -35.7% | 786-0 renal -60.7% | COLO 205 colon -56.6% | DU-145 prostate -80% | K-562 leukemia 2.59% | MALME-3M melanoma -70.8% | MDA-MB-231 breast -56% | SF-268 CNS -86% | SF-295 CNS -57.9% | SF-539 CNS -44.5% | UACC-257 melanoma -54.9% | M14 melanoma -23.6%

COc1ccc(-c2nc(Nc3cc(C)[nH]n3)c3ccccc3n2)cc1
inactive: NCI-H23 lung 60.2% | NCI-H226 lung 41.2% | NCI-H322M lung 78.1% | HOP-62 NSCLC 43.2% | NCI-H460 lung 28.5% | A549/ATCC NSCLC 23.9% | 786-0 renal 50% | DU-145 prostate 61% | K-562 leukemia 24.2% | MALME-3M melanoma 79.9% | MDA-MB-231 breast 65.3% | SF-268 CNS 37.3% | SF-295 CNS 48.8% | SF-539 CNS 15% | UACC-257 melanoma 52% | M14 melanoma 60.4%
active: HOP-92 NSCLC 3.24% | NCI-H522 lung 8.31% | COLO 205 colon 3.04%

Nc1cc2nc3ccccc3sc-2cc1=O
inactive: NCI-H23 lung 50% | NCI-H226 lung 84.4% | NCI-H322M lung 93.8% | HOP-62 NSCLC 63.9% | NCI-H460 lung 75% | HOP-92 NSCLC 101% | NCI-H522 lung 66% | A549/ATCC NSCLC 27.3% | 786-0 renal 97.7% | COLO 205 colon 104% | DU-145 prostate 21.5% | K-562 leukemia 28.5% | MDA-MB-231 breast 59.2% | SF-268 CNS 78.1% | SF-295 CNS 65.9% | SF-539 CNS 98% | UACC-257 melanoma 50.8% | M14 melanoma 81.2%
active: MALME-3M melanoma -7%

CC(=O)OCC(=O)C1CCC=CC1OC(C)=O (stereo unspecified)
inactive: NCI-H23 lung 97.7% | NCI-H226 lung 92.6% | NCI-H322M lung 88.8% | HOP-62 NSCLC 86.3% | NCI-H460 lung 108% | HOP-92 NSCLC 98.9% | NCI-H522 lung 75.1% | A549/ATCC NSCLC 94.4% | 786-0 renal 99.2% | COLO 205 colon 110% | DU-145 prostate 103% | K-562 leukemia 98.9% | MALME-3M melanoma 74.2% | MDA-MB-231 breast 109% | SF-268 CNS 106% | SF-295 CNS 94.8% | SF-539 CNS 103% | UACC-257 melanoma 92.6% | M14 melanoma 96.9%

Cc1ccc(C2CC3c4ccccc4C2C2CCCCN32)cc1 (stereo unspecified)
inactive: NCI-H23 lung 93.6% | NCI-H226 lung 95.9% | NCI-H322M lung 84.1% | HOP-62 NSCLC 98.6% | NCI-H460 lung 104% | HOP-92 NSCLC 85.4% | NCI-H522 lung 72.6% | A549/ATCC NSCLC 89.9% | 786-0 renal 92.7% | COLO 205 colon 74% | DU-145 prostate 108% | K-562 leukemia 72% | MALME-3M melanoma 85.6% | MDA-MB-231 breast 109% | SF-268 CNS 90.1% | SF-295 CNS 78.4% | SF-539 CNS 91.4% | UACC-257 melanoma 59.9% | M14 melanoma 94.5%
